# In PubChem BioAssay AID2283364 (EPA ToxCast):
# Records with an inconclusive call do not appear. Active and inactive are the calls of the source. Rule for the calls: active = hit-call score of the fitted dose curve at least 0.9, where 1 is the maximum; inconclusive = response in the unintended direction; inactive = score below 0.9.
# Molecular target: human FK-506 Binding Protein (FKBP12), FKBP1A (gene 2280) (UniProt P62942)
# Assay: NVS_OR_hFKBP12: NovaScreen (NVS) Nuclear Receptor Binding Assay for human FK-506 Binding Protein (FKBP12)
# Experimental: NVS_OR_hFKBP12 is a biochemical, single-readout assay that uses extracted gene-proteins from E. coli in a cell-free assay. Measurements were taken 0.75 hour after chemical dosing in a 48-well plate.NVS_OR_hFKBP12 is one of one assay component(s) measured or calculated from the NVS_OR_hFKBP12 assay. It is designed to make measurements of radioligand binding, a form of binding reporter, as detected with scintillation counting signals by Filter-based radiodetection technology.Data from the assay component NVS_OR_hFKBP12 was analyzed into 1 assay endpoint. This assay endpoint, NVS_OR_hFKBP12, was analyzed in the positive analysis fitting direction relative to DMSO as the negative control and baseline of activity. Using a type of binding reporter, loss-of-signal activity can be used to understand changes in the binding as they relate to the gene FKBP1A. Furthermore, this assay endpoint can be referred to as a primary readout, because the performed assay has only produced 1 assay endpoint. To generalize the intended target to other relatable targets, this assay endpoint is annotated to the misc protein intended target family, where the subfamily is chaperone.
# Binding assays used specific radioligands (tritiated, iodinated) with non-radioactive competitive displacement ligands in agonist or antagonist protocols (as indicated) and various reference compounds and inhibitors to titrate specific binding to receptors and transporters. Most enzyme assays (CYPs, kinases, phosphatases, proteases, HDACs) used recombinant protein and specific substrates (fluorescence mostly, some colorimetric and radioactive) and inhibitors, followed by a biochemical separation of substrate and product. All assays for the biochemical HTS were initially run in duplicate at a single concentration (10 uM for CYP450 assays and 25 uM for all others). Assay-chemical combinations meeting a pre-defined threshold (e.g., 30% inhibition and other criteria defined below) were then run in singleton concentration-response format with maximum concentration of 20 uM for CYPs and 50 uM for all others. Each assay was run with positive and negative controls, and concurrent controls on every plate. The follow-up (secondary) screen tested active chemical-pairs in concentration series, as well as a few additional assays not tested in the primary screen, some selected negative inactives, and several cases re-run in the concentration series for confirmatory purposes.
# human FK-506 Binding Protein (FKBP12), FKBP1A (gene 2280), sequence (P62942 whole entry, looked up): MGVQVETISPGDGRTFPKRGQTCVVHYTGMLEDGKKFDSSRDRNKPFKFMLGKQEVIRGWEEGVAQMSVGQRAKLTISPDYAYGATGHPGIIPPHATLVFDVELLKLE
row,SMILES,outcome
1,Cc1ccn2nc(S(=O)(=O)Nc3c(F)cccc3F)nc2n1,inactive
2,CO/N=C(/C1=NOCCO1)c1ccccc1Oc1ncnc(Oc2ccccc2Cl)c1F,inactive
3,CNC(=O)Oc1ccccc1OC(C)C,inactive
4,O=C(O)c1nc(Cl)ccc1Cl,inactive
5,COP(=S)(OC)SCn1nnc2ccccc2c1=O,inactive
6,COC(=O)C=C(C)OP(=O)(OC)OC,inactive
7,Cc1cc(C)nc(NC(=O)NS(=O)(=O)c2ccccc2C(=O)OC2COC2)n1,inactive
8,CC[C@H](C)[C@H]1O[C@]2(C=C[C@@H]1C)C[C@@H]1C[C@@H](C/C=C(\C)[C@@H](O[C@H]3C[C@H](OC)[C@@H](O[C@H]4C[C@H](OC)[C@@H](O)[C@H](C)O4)[C@H](C)O3)[C@@H](C)/C=C/C=C3\CO[C@@H]4[C@H](O)C(C)=C[C@@H](C(=O)O1)[C@]34O)O2 (tested in a mixture with another compound),inactive
9,c1ccc(-c2ccccc2)cc1,inactive
